About 79,000 compounds went through this panel and 15% of them were active in at least one assay; those are over-represented in the sample as a whole. Unmarked numbers belong to inactive results. Calls of active or inactive are those of the source. Cut-off read from the data, not from the text of the source: active = growth inhibition above about 70%; inactive = the rest.

For 10 molecules, growth inhibition results are on record in PubChem BioAssay (NCI).

A short description of experiment [1]: NCI Yeast Anticancer Drug Screen. Data for the rad50 strain (AID 155).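 Note: 0% = growth of vehicle-only cultures of the same strain.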 The conditions noted are these: S. cerevisiae rad50 strain growth inhibition, hits give high values. In short, it runs like this:
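Readout: growth inhibition relative to vehicle-treated cultures. Compound exposure was carried out in a genetically defined yeast strain deficient in DNA damage repair.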

Experiment [2] can be described thus: NCI Yeast Anticancer Drug Screen. Data for the mec2-1 strain (AID 157). The conditions noted are these: S. cerevisiae mec2-1 strain, hits give high values. In outline:
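Mutant yeast (mec2-1) grown with compound; growth inhibition relative to vehicle control reported.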

Experiment [3] can be described thus: NCI Yeast Anticancer Drug Screen. Data for the sgs1 mgt1 strain (AID 161).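 Note: 0% = growth of cultures given vehicle only.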 The conditions noted are these: S. cerevisiae sgs1 mgt1 strain, hits give high values. In short, it runs like this: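 Compounds are added to genetically altered yeast, and growth is compared with cultures given vehicle alone to give percent inhibition.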
The nature of experiment [4]: NCI Yeast Anticancer Drug Screen. Data for the cln2 rad14 strain (AID 165).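 Note: 0% = growth equal to vehicle treated cultures.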 The conditions noted are these: S. cerevisiae cln2 rad14 strain, hits give high values. In outline: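 Readout is yeast growth inhibition versus vehicle-treated controls, using a strain with cln2 and rad14 alterations exposed to compound.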
The nature of experiment [5]: NCI Yeast Anticancer Drug Screen. Data for the bub3 strain (AID 167). The conditions noted are these: S. cerevisiae bub3 mutant strain, hits give high values. In outline:
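Readout: yeast growth inhibition, expressed relative to vehicle-only wells. The test organism is a mutant strain from a panel with lesions in DNA repair or checkpoint genes.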

Experiment [6] can be described thus: NCI Yeast Anticancer Drug Screen. Data for the mlh1 rad18 strain (AID 175). The note with it: S. cerevisiae mlh1 rad18 strain growth inhibition, hits give high values. In short, it runs like this:
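Genetically defined yeast (DNA repair-deficient) exposed to compounds; growth inhibition determined relative to vehicle.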

The mark [7] stands for this setting: at 5.0 µM (retest, dose inferred, filed as 0.5).
[8] abbreviates: at 50.0 µM (retest, dose inferred, filed as 5.0).

Regarding `CCOP(=O)(C=C=C1CCC2[C@@H]3CCc4cc(OC)ccc4C3CC[C@]12C)OCC` (stereo not given in full), the growth inhibition in experiment [1] (setting [7]) is 5%; in experiment [1] (setting [8]) it was 97% (active); in experiment [1] (at 50.0 µM), 97.7% (active); in experiment [2] (setting [7]) it was -1%; in experiment [2] (setting [8]), 99% (active); in experiment [2] (at 50.0 µM), 98.3% (active). The growth inhibition in experiment [3] (setting [7]) is 3%; in experiment [3] (setting [8]), 98% (active); in experiment [3] (at 50.0 µM), 98% (active); in experiment [4] (setting [7]), 1%; in experiment [4] (setting [8]), 98% (active); in experiment [4] (at 50.0 µM), 97.8% (active). Besides, the growth inhibition is 13% in experiment [5] (setting [7]); 98% (active) in experiment [5] (setting [8]); 98% (active) in experiment [5] (at 50.0 µM); -7% in experiment [6] (setting [7]); 98% (active) in experiment [6] (setting [8]); 98% (active) in experiment [6] (at 50.0 µM).

For `Oc1c(Br)c(Br)c(O)c(Br)c1Br`, the growth inhibition in experiment [1] (setting [7]) was 12%; in experiment [1] (setting [8]) it was 50%; in experiment [1] (at 50.0 µM), 98.9% (active); in experiment [2] (setting [7]), 7%; in experiment [2] (setting [8]), 33%; in experiment [2] (at 50.0 µM) it was 99.2% (active). The growth inhibition in experiment [3] (setting [7]) was 7%; in experiment [3] (setting [8]), 58%; in experiment [3] (at 50.0 µM) it was 94.5% (active); in experiment [4] (setting [7]), 5%; in experiment [4] (setting [8]) it was 13%; in experiment [4] (at 50.0 µM), 37.5%. Further, the growth inhibition in experiment [5] (setting [7]) is 8%; in experiment [5] (setting [8]) it was 42%; in experiment [5] (at 50.0 µM) it was 97.8% (active); in experiment [6] (setting [7]), 10%; in experiment [6] (setting [8]) it was 35%; in experiment [6] (at 50.0 µM), 98% (active).

For `CC(=O)O[C@H]1CC[C@]2(C)C3=CC[C@]4(C)[C@@H](C(C)=O)CC[C@H]4[C@@]34C=C[C@]2(C1)C1C(=O)OC(=O)C14` (stereo not given in full), the growth inhibition in experiment [1] (setting [7]) is 2%; in experiment [1] (setting [8]) it was 2%; in experiment [1] (at 50.0 µM), 58.2%; in experiment [2] (setting [7]) it was 2%; in experiment [2] (setting [8]), 6%; in experiment [2] (at 50.0 µM), 20.7%. Moreover, the growth inhibition in experiment [3] (setting [7]) was 1%; in experiment [3] (setting [8]) it was 7%; in experiment [3] (at 50.0 µM) it was 29.4%; in experiment [4] (setting [7]), 4%; in experiment [4] (setting [8]) it was 4%; in experiment [4] (at 50.0 µM) it was -24%. Besides, the growth inhibition in experiment [5] (setting [7]) is 3%; in experiment [5] (setting [8]), 4%; in experiment [5] (at 50.0 µM) it was 56.9%; in experiment [6] (setting [7]) it was -20%; in experiment [6] (setting [8]), -26%; in experiment [6] (at 50.0 µM), 70.8% (active).

With `C/C(=N/Nc1ccc([N+](=O)[O-])cc1[N+](=O)[O-])C1=CCC(C(C)(C)C)CC1` (stereo not given), the growth inhibition in experiment [1] (setting [7]) is 7%; in experiment [1] (setting [8]) it was 2%; in experiment [1] (at 50.0 µM), -6.7%; in experiment [2] (setting [7]) it was -4%; in experiment [2] (setting [8]) it was -11%; in experiment [2] (at 50.0 µM), -32.5%. The growth inhibition in experiment [3] (setting [7]) is -5%; in experiment [3] (setting [8]) it was 27%; in experiment [3] (at 50.0 µM), -7.05%; in experiment [4] (setting [7]) it was 4%; in experiment [4] (setting [8]), -1%; in experiment [4] (at 50.0 µM), 38.8%. The growth inhibition in experiment [5] (setting [7]) was -3%; in experiment [5] (setting [8]), -1%; in experiment [5] (at 50.0 µM), -11.6%; in experiment [6] (setting [7]) it was -7%; in experiment [6] (setting [8]), -6%; in experiment [6] (at 50.0 µM), 11.8%.

Take `COc1cccc(C2c3cc4c(cc3OC(Nc3ccccc3)C2C)OCO4)c1O` (stereo not given): the growth inhibition in experiment [1] (setting [7]) is -8%; in experiment [1] (setting [8]) it was 97% (active); in experiment [1] (at 50.0 µM) it was 77.5% (active); in experiment [2] (setting [7]), -8%; in experiment [2] (setting [8]), 95% (active); in experiment [2] (at 50.0 µM), 55.1%. The growth inhibition in experiment [3] (setting [7]) is 1%; in experiment [3] (setting [8]), 97% (active); in experiment [3] (at 50.0 µM) it was 94.8% (active); in experiment [4] (setting [7]), 4%; in experiment [4] (setting [8]), 97% (active); in experiment [4] (at 50.0 µM) it was 89.7% (active). In addition, the growth inhibition was -19% in experiment [5] (setting [7]); 96% (active) in experiment [5] (setting [8]); 53.1% in experiment [5] (at 50.0 µM); 0% in experiment [6] (setting [7]); 97% (active) in experiment [6] (setting [8]); 96.5% (active) in experiment [6] (at 50.0 µM).

On to `CC(=O)OC12CC(C(F)(F)F)(C(F)(F)F)OC1(OC(C)=O)CC(C(F)(F)F)(C(F)(F)F)O2` (stereo not given), for which the growth inhibition is 1% in experiment [1] (setting [7]); 15% in experiment [1] (setting [8]); 49.5% in experiment [1] (at 50.0 µM); -8% in experiment [2] (setting [7]); 48% in experiment [2] (setting [8]); 29.8% in experiment [2] (at 50.0 µM). In addition, the growth inhibition in experiment [3] (setting [7]) is 4%; in experiment [3] (setting [8]) it was 66%; in experiment [3] (at 50.0 µM) it was 50.2%; in experiment [4] (setting [7]), 18%; in experiment [4] (setting [8]), 56%; in experiment [4] (at 50.0 µM), 71% (active). The growth inhibition in experiment [5] (setting [7]) is 7%; in experiment [5] (setting [8]) it was 28%; in experiment [5] (at 50.0 µM), 67.1%; in experiment [6] (setting [7]), -4%; in experiment [6] (setting [8]), 66%; in experiment [6] (at 50.0 µM) it was 86.3% (active).

As to `C=C1C(=O)OC2C1CC1OC2C(C)CCC/C(C)=C\CCC1(C)O` (stereo not given), the growth inhibition in experiment [1] (setting [7]) was 2%; in experiment [1] (setting [8]), 8%; in experiment [1] (at 50.0 µM), 92.5% (active); in experiment [2] (setting [7]), 2%; in experiment [2] (setting [8]) it was 25%; in experiment [2] (at 50.0 µM), 92.8% (active). Also, the growth inhibition was 2% in experiment [3] (setting [7]); 34% in experiment [3] (setting [8]); 94.1% (active) in experiment [3] (at 50.0 µM); -6% in experiment [4] (setting [7]); -8% in experiment [4] (setting [8]); 91.8% (active) in experiment [4] (at 50.0 µM). Further, the growth inhibition in experiment [5] (setting [7]) was -1%; in experiment [5] (setting [8]) it was 8%; in experiment [5] (at 50.0 µM), 92.4% (active); in experiment [6] (setting [7]), 1%; in experiment [6] (setting [8]), 20%; in experiment [6] (at 50.0 µM), 92.6% (active).

On to `CC(C)N=C1NS(=O)(=O)c2ccccc21`, for which the growth inhibition in experiment [1] (setting [7]) was -2%; in experiment [1] (setting [8]), -1%; in experiment [1] (at 50.0 µM), 5.5%; in experiment [2] (setting [7]), -2%; in experiment [2] (setting [8]), 0%; in experiment [2] (at 50.0 µM), -3.75%. In addition, the growth inhibition in experiment [3] (setting [7]) is 0%; in experiment [3] (setting [8]), -4%; in experiment [3] (at 50.0 µM), -0.4%; in experiment [4] (setting [7]) it was 0%; in experiment [4] (setting [8]), -2%; in experiment [4] (at 50.0 µM), 17.8%. Further, the growth inhibition in experiment [5] (setting [7]) is -3%; in experiment [5] (setting [8]) it was -2%; in experiment [5] (at 50.0 µM), 21.4%; in experiment [6] (setting [7]), -5%; in experiment [6] (setting [8]), 0%; in experiment [6] (at 50.0 µM) it was 2.6%.

As for `CC(=O)n1nc2c(c1CC(C)C)C(=O)C(Nc1ccccc1)=CC2=O`, the growth inhibition in experiment [1] (setting [7]) was 1%; in experiment [1] (setting [8]), 100% (active); in experiment [1] (at 50.0 µM), 77% (active); in experiment [2] (setting [7]), 1%; in experiment [2] (setting [8]), 100% (active); in experiment [2] (at 50.0 µM), 68.2%. The growth inhibition was 1% in experiment [3] (setting [7]); 100% (active) in experiment [3] (setting [8]); 80.2% (active) in experiment [3] (at 50.0 µM); 6% in experiment [4] (setting [7]); 99% (active) in experiment [4] (setting [8]); 27.9% in experiment [4] (at 50.0 µM). For the same molecule, the growth inhibition was -2% in experiment [5] (setting [7]); 99% (active) in experiment [5] (setting [8]); 23.2% in experiment [5] (at 50.0 µM); 1% in experiment [6] (setting [7]); 99% (active) in experiment [6] (setting [8]); 78.3% (active) in experiment [6] (at 50.0 µM).

With `CCC(=O)N1c2ccccc2CC1c1c[nH]c2ccccc12` (stereo not given), the growth inhibition in experiment [1] (setting [7]) is -4%; in experiment [1] (setting [8]), 98% (active); in experiment [1] (at 50.0 µM) it was 95.2% (active); in experiment [2] (setting [7]), -10%; in experiment [2] (setting [8]) it was 98% (active); in experiment [2] (at 50.0 µM), 30.8%. Moreover, the growth inhibition is -3% in experiment [3] (setting [7]); 98% (active) in experiment [3] (setting [8]); 77.4% (active) in experiment [3] (at 50.0 µM); -56% in experiment [4] (setting [7]); 99% (active) in experiment [4] (setting [8]); 74.5% (active) in experiment [4] (at 50.0 µM). Further, the growth inhibition was -10% in experiment [5] (setting [7]); 78% (active) in experiment [5] (setting [8]); 8.15% in experiment [5] (at 50.0 µM); 1% in experiment [6] (setting [7]); 98% (active) in experiment [6] (setting [8]); 93.3% (active) in experiment [6] (at 50.0 µM).
